Test results taken from PubChem BioAssay (NCATS).
Inconclusive results are not listed. Calls of active or inactive are those of the source. Calls follow the shape of the dose curve; as a rule, active = well fitted cell-killing curve with a large enough effect; inconclusive = small, poorly fitted or top-dose-only effect, or effect the other way; inactive = flat fitted curve, though single readings scatter.

Key:
Experiment in all cases: Primary qHTS to identify gynecologic anti-cancer compounds using libraries of approved drugs and bioactive compounds (AID 1345084); also: nearly all actives have a fitted effect of over 55% in size
[1] = test system: C33A; settings: Gynecologic cancer cell panel viability, ATPlite luminescence, 48 h; series mostly up to 57.5 µM
Outline: (§1)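 Luminescence from the ATPlite ATP-monitoring reagent indicates viable cell number; lower signal means cytotoxicity. Cells received compound 16 h after seeding and were exposed for 48 h across five concentrations.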

[2] = test system: CAOV3; settings: Gynecologic cancer cell panel viability, ATPlite luminescence, 48 h; series mostly up to 57.5 µM
Outline: as §1

[3] = test system: CASKI; settings: Gynecologic cancer cell panel viability, ATPlite luminescence, 48 h; series mostly up to 57.5 µM
Outline: as §1

[4] = test system: Es-2; settings: Gynecologic cancer cell panel viability, ATPlite luminescence, 48 h; series mostly up to 57.5 µM
Outline: as §1

[5] = test system: HeLa; settings: Gynecologic cancer cell panel viability, ATPlite luminescence, 48 h; series mostly up to 57.5 µM
Outline: as §1

[6] = test system: Hek293T; settings: Gynecologic cancer cell panel viability, ATPlite luminescence, 48 h, control line for the selectivity index; series mostly up to 57.5 µM
Outline: as §1

[7] = test system: JEG-3; settings: Gynecologic cancer cell panel viability, ATPlite luminescence, 48 h; series mostly up to 57.5 µM
Outline: as §1

[8] = test system: OV90; settings: Gynecologic cancer cell panel viability, ATPlite luminescence, 48 h; series mostly up to 57.5 µM
Outline: as §1

[9] = test system: PA-1; settings: Gynecologic cancer cell panel viability, ATPlite luminescence, 48 h; series mostly up to 57.5 µM
Outline: as §1

[10] = test system: SKOV3; settings: Gynecologic cancer cell panel viability, ATPlite luminescence, 48 h; series mostly up to 57.5 µM
Outline: as §1

[11] = test system: Tov-21-G; settings: Gynecologic cancer cell panel viability, ATPlite luminescence, 48 h; series mostly up to 57.5 µM
Outline: as §1

[12] = test system: Tov112D; settings: Gynecologic cancer cell panel viability, ATPlite luminescence, 48 h; series mostly up to 57.5 µM
Outline: as §1
% is scaled to controls: 0 for no effect and ±100 for the full control effect.

CC1CC[C@]2(C(=O)O)CC[C@]3(C(=O)O)C(=CCC4[C@@]5(C)CC[C@H](O[C@@H]6O[C@H](CO)[C@@H](O)[C@H](O)[C@H]6O)C(C)(C)C5CC[C@]43C)C2C1C (stereo partly specified)
inactive: Potency [1] | Potency [2] | Potency [3] | Potency [4] | Potency [5] | Potency [6] | Potency [7] | Potency [8] | Potency [9] | Potency [10] | Potency [11] | Potency [12]

CC(C)=CCC[C@](C)(O[C@@H]1O[C@H](CO)[C@@H](O)[C@H](O)[C@H]1O)[C@H]1CC[C@]2(C)[C@@H]1[C@H](O)CC1[C@@]3(C)CC[C@H](O)C(C)(C)C3[C@@H](O[C@@H]3O[C@H](CO)[C@@H](O)[C@H](O)[C@H]3O[C@@H]3OC[C@@H](O)[C@H](O)[C@H]3O)C[C@]12C (stereo partly specified)
inactive: activity change, negative = cytotoxicity [1] -5.13% [at 11.6 µM] | activity change, negative = cytotoxicity [2] 0.415% [at 11.6 µM] | activity change, negative = cytotoxicity [3] -3.01% [at 11.6 µM] | activity change, negative = cytotoxicity [4] 3.44% [at 11.6 µM] | activity change, negative = cytotoxicity [5] 9.51% [at 11.6 µM] | activity change, negative = cytotoxicity [6] -2.61% [at 11.6 µM] | activity change, negative = cytotoxicity [7] -16.8% [at 11.6 µM] | activity change, negative = cytotoxicity [8] -3.26% [at 11.6 µM] | activity change, negative = cytotoxicity [9] 2.46% [at 11.6 µM] | activity change, negative = cytotoxicity [10] -3.65% [at 11.6 µM] | activity change, negative = cytotoxicity [11] -2.34% [at 11.6 µM] | activity change, negative = cytotoxicity [12] -2.93% [at 11.6 µM]

O=C1C=CC(O)(/C=C/C(=O)OC[C@H]2O[C@@H](Oc3ccc(O)cc3)[C@H](O)[C@@H](O)[C@@H]2O)C=C1
inactive: Potency [1] | Potency [2] | Potency [3] | Potency [4] | Potency [5] | Potency [6] | Potency [7] | Potency [8] | Potency [9] | Potency [10] | Potency [11] | Potency [12]

CCCC(=O)NCCc1csc(-c2ccc(Cl)cc2)n1
inactive: Potency [1] | Potency [2] | Potency [3] | Potency [4] | Potency [5] | Potency [6] | Potency [7] | Potency [8] | Potency [9] | Potency [10] | Potency [11] | Potency [12]

CC1(C)CC[C@]2(C(=O)O)CC[C@]3(C)C(=CCC4[C@@]5(C)CC[C@H](O[C@@H]6O[C@H](CO)[C@@H](O)[C@H](O)[C@H]6O[C@@H]6O[C@H](CO)[C@@H](O)[C@H](O)[C@H]6O)[C@@](C)(CO)C5CC[C@]43C)[C@@H]2C1 (stereo partly specified)
inactive: Potency [1] | Potency [2] | Potency [3] | Potency [4] | Potency [5] | Potency [6] | Potency [7] | Potency [8] | Potency [9] | Potency [10] | Potency [11] | Potency [12]

Nc1nc(-n2cc(C(=O)O)c(=O)c3cc(F)c(N4CC(O)C4)c(Cl)c32)c(F)cc1F
inactive: Potency [1] | Potency [2] | Potency [3] | Potency [4] | Potency [5] | Potency [6] | Potency [7] | Potency [8] | Potency [9] | Potency [10] | Potency [11] | Potency [12]

O=C(OC[C@@]1(O)CO[C@@H](O[C@H]2[C@H](Oc3ccc(O)cc3)O[C@H](CO)[C@@H](O)[C@@H]2O)[C@@H]1O)c1ccc(O)cc1
inactive: Potency [1] | Potency [2] | Potency [3] | Potency [4] | Potency [5] | Potency [6] | Potency [7] | Potency [8] | Potency [9] | Potency [10] | Potency [11] | Potency [12]

O=C(OC[C@H]1O[C@H](O[C@]2(CO)O[C@H](CO)[C@@H](O)[C@@H]2O)[C@H](O)[C@@H](O)[C@@H]1O)c1ccccc1
inactive: Potency [1] | Potency [2] | Potency [3] | Potency [4] | Potency [5] | Potency [6] | Potency [7] | Potency [8] | Potency [9] | Potency [10] | Potency [11] | Potency [12]

CC(=O)OC1C(O)C2C(C)C3=CC(=O)OC3(O)CC2C2(C)CCCC(C)(CO)C12 (stereo unspecified)
inactive: Potency [1] | Potency [2] | Potency [3] | Potency [4] | Potency [5] | Potency [6] | Potency [7] | Potency [8] | Potency [9] | Potency [10] | Potency [11] | Potency [12]

CC1CCC2(OC1)OC1CC3C4CCC5C[C@@H](O[C@@H]6O[C@H](CO[C@@H]7OC[C@@H](O)[C@H](O)[C@H]7O)[C@H](O)[C@H](O)[C@H]6O)CC[C@]5(C)C4CC[C@]3(C)C1C2C (stereo partly specified)
inactive: Potency [1] | Potency [2] | Potency [3] | Potency [4] | Potency [5] | Potency [6] | Potency [7] | Potency [8] | Potency [9] | Potency [10] | Potency [11] | Potency [12]

CC1=CC2/C=C(\C)CC[C@@H](O)[C@@H](O)[C@@H]3O[C@@H]3C(=O)[C@]23C(=O)N[C@@H](CC(C)C)[C@@H]3[C@@H]1C (stereo partly specified)
inactive: Potency [1] | Potency [2] | Potency [3] | Potency [4] | Potency [5] | Potency [6] | Potency [7] | Potency [8] | Potency [9] | Potency [10] | Potency [11] | Potency [12]

CC(C)(O)CC(CO)NC(=O)CC(O)CC(=O)Cc1ccccc1 (stereo unspecified)
inactive: Potency [1] | Potency [2] | Potency [3] | Potency [4] | Potency [5] | Potency [6] | Potency [7] | Potency [8] | Potency [9] | Potency [10] | Potency [11] | Potency [12]

COc1cc(C(=O)OC[C@@]2(O)CO[C@@H](O[C@H]3[C@H](Oc4ccc(C(=O)O)cc4OC)O[C@H](CO)[C@@H](O)[C@@H]3O)[C@@H]2O)ccc1O
inactive: Potency [1] | Potency [2] | Potency [3] | Potency [4] | Potency [5] | Potency [6] | Potency [7] | Potency [8] | Potency [9] | Potency [10] | Potency [11] | Potency [12]

O=C(Nc1ccn[nH]1)c1c(F)cccc1F
inactive: Potency [1] | Potency [2] | Potency [3] | Potency [4] | Potency [5] | Potency [6] | Potency [7] | Potency [8] | Potency [9] | Potency [10] | Potency [11] | Potency [12]

Cc1ccccc1NC(=O)Nc1ccc(CC(=O)N(C)[C@@H](CC(C)C)C(=O)NCC[C@H](NC(=O)[C@@H]2CCCN2S(=O)(=O)c2cc(Cl)cc(Cl)c2)C(=O)O)cc1
inactive: Potency [1] | Potency [2] | Potency [3] | Potency [4] | Potency [5] | Potency [6] | Potency [7] | Potency [8] | Potency [9] | Potency [10] | Potency [11] | Potency [12]

O=C(O)c1cc(-c2c(-c3ccccc3)nn3ccccc23)n[nH]c1=O
inactive: Potency [1] | Potency [2] | Potency [3] | Potency [4] | Potency [5] | Potency [6] | Potency [7] | Potency [8] | Potency [9] | Potency [10] | Potency [11] | Potency [12]

CCNCc1nc2c(N)nc3ccccc3c2n1CC(C)(C)O
inactive: Potency [1] | Potency [2] | Potency [3] | Potency [4] | Potency [5] | Potency [6] | Potency [7] | Potency [8] | Potency [9] | Potency [10] | Potency [11] | Potency [12]

CC(C)(O[C@@H]1O[C@H](CO)[C@@H](O)[C@H](O)[C@H]1O)C(OC(=O)/C=C\c1ccc(O)cc1)C(=O)OCc1ccc(O[C@@H]2O[C@H](CO)[C@@H](O)[C@H](O)[C@H]2O)cc1 (stereo partly specified)
inactive: Potency [1] | Potency [2] | Potency [3] | Potency [4] | Potency [5] | Potency [6] | Potency [7] | Potency [8] | Potency [9] | Potency [10] | Potency [11] | Potency [12]
